In PMC4081100, “A DNA-binding-site landscape and regulatory network analysis for NAC transcription factors in Arabidopsis thaliana”:

Columns and labels:
Assay in all cases: universal protein binding microarray (PBM); transcription factors of Arabidopsis thaliana; high values mean tight binding
GST-ANAC092(1-176) = target: T1, GST-ANAC092(1-176) (Arabidopsis thaliana, UniProt Q9FKA0 1-176); conditions: protein: recombinant; tags: GST; chain copies: 2; dsDNA, one strand shown
T1 sequence: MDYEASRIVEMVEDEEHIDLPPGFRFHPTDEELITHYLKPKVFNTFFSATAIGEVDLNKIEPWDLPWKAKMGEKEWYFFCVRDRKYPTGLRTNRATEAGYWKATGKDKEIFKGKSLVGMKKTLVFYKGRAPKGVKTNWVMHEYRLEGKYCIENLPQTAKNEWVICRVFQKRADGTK
Summary of the method: (§1)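 For zinc-finger proteins, zinc acetate was added while GST-tagged NAC-domain, full-length or DNA-binding-domain proteins were induced in cells. Purification used glutathione–Sepharose 4B, and quantification used A280 or anti-GST western blot. Custom all-10-mer Agilent 4 × 180K arrays, made double-stranded by primer extension, each received a protein at 200 to 500 nM final in duplicate. Scoring covered gapped and ungapped 8-mers, with binding given as the normalised enrichment score (E-score).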

[1] = target: T2, GST-ANAC092(1-285) full length (Arabidopsis thaliana, UniProt Q9FKA0 1-285); conditions: protein: recombinant; tags: GST; chain copies: 2; dsDNA, one strand shown
T2 sequence: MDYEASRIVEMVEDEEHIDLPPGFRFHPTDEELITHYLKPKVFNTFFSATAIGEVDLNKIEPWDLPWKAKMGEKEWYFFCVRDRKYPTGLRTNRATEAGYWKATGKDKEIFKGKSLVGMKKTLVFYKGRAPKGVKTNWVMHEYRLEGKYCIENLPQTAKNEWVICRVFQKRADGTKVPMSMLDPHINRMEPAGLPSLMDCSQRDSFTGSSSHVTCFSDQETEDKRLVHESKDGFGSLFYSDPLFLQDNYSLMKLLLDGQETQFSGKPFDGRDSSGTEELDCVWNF
Summary of the method: as §1

GST-WRKY1(266-371) = GST-WRKY1(266-371) (Arabidopsis thaliana, UniProt Q9SI37 266-371); conditions: protein: recombinant; tags: GST; dsDNA, one strand shown
Chain of GST-WRKY1(266-371) (Q9SI37 266-371): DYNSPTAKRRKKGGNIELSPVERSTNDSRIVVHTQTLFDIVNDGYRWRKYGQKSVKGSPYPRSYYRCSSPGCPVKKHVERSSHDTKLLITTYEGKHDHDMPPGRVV
Summary of the method: as §1

GST-ANAC019 NAC domain = target: T3, GST-ANAC019 NAC domain (Arabidopsis thaliana, UniProt Q9C932 14-162); conditions: protein: recombinant; tags: GST; chain copies: 2; dsDNA, one strand shown
T3 sequence: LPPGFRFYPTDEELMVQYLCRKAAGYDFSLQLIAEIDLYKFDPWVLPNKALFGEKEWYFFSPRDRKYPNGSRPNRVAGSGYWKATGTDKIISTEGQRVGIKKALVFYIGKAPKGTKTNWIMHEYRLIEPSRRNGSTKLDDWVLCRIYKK
Summary of the method: as §1

GST-ATAF1 NAC domain = target: T4, GST-ATAF1 NAC domain (Arabidopsis thaliana, UniProt Q39013 7-158); conditions: protein: recombinant; tags: GST; chain copies: 2; dsDNA, one strand shown
T4 sequence: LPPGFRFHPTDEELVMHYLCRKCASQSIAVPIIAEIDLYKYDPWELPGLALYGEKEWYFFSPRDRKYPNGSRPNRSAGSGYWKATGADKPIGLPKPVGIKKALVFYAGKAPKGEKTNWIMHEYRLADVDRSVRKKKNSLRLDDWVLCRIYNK
Summary of the method: as §1

GST-NAP(1-166) = target: T5, GST-NAP(1-166) (Arabidopsis thaliana, UniProt O49255 1-166); conditions: protein: recombinant; tags: GST; chain copies: 2; dsDNA, one strand shown
T5 sequence: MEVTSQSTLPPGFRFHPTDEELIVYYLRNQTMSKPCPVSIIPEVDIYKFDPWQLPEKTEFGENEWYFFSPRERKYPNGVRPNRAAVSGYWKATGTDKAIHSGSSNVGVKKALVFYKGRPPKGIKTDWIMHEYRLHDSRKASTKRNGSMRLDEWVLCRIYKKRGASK
Summary of the method: as §1

GST-NTL6(1-168) = GST-NTL6(1-168) (Arabidopsis thaliana, UniProt Q9SCK6 1-168); conditions: protein: recombinant; tags: GST; chain copies: 2; dsDNA, one strand shown
Chain of GST-NTL6(1-168) (Q9SCK6 1-168): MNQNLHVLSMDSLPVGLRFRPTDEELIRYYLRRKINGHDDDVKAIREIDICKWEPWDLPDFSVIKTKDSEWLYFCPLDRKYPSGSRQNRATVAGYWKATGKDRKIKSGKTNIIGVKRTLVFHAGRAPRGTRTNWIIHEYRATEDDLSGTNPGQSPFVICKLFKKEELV
Summary of the method: as §1

GST-ANAC055(1-171) = target: T6, GST-ANAC055(1-171) (Arabidopsis thaliana, UniProt Q9LDY8 1-171); conditions: protein: recombinant; tags: GST; chain copies: 2; dsDNA, one strand shown
T6 sequence: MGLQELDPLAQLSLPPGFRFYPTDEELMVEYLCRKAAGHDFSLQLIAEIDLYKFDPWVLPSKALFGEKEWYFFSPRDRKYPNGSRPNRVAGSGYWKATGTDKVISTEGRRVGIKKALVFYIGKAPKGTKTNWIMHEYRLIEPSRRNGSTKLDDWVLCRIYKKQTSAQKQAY
Summary of the method: as §1

GST-NTL8 NAC domain = target: T7, GST-NTL8 NAC domain (Arabidopsis thaliana, UniProt Q9XIN7 14-156); conditions: protein: recombinant; tags: GST; chain copies: 2; dsDNA, one strand shown
T7 sequence: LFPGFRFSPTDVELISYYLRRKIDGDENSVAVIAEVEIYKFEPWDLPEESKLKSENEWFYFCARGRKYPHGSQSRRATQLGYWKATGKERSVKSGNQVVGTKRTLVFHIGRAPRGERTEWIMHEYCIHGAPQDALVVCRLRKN
Summary of the method: as §1

GST-NST2(1-184) = target: T8, GST-NST2(1-184) (Arabidopsis thaliana, UniProt Q9M274 1-184); conditions: protein: recombinant; tags: GST; chain copies: 2; dsDNA, one strand shown
T8 sequence: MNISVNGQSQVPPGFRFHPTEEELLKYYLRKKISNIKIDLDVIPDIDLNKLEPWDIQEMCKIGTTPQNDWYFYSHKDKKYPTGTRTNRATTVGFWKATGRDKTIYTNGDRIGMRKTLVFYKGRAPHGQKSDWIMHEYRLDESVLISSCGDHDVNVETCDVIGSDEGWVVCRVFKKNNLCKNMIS
Summary of the method: as §1

GGGTCAAC
binding signal (GST-ANAC092(1-176)): 0.0723 E-score
binding signal [1]: 0.0889 E-score
binding signal (GST-WRKY1(266-371)): 0.493 E-score

CTCTTGAC
binding signal (GST-ANAC092(1-176)): 0.059 E-score
binding signal (GST-ANAC019 NAC domain): 0.0833 E-score
binding signal (GST-ATAF1 NAC domain): 0.0783 E-score
binding signal (GST-NAP(1-166)): 0.0978 E-score
binding signal (GST-WRKY1(266-371)): 0.449 E-score

AGTCCACG
binding signal (GST-ANAC092(1-176)): 0.062 E-score
binding signal (GST-ANAC019 NAC domain): 0.0759 E-score
binding signal (GST-WRKY1(266-371)): 0.438 E-score

GCGAAGAC
binding signal (GST-NTL6(1-168)): 0.12 E-score
binding signal (GST-ANAC019 NAC domain): 0.0689 E-score
binding signal (GST-ANAC055(1-171)): 0.0506 E-score
binding signal (GST-NAP(1-166)): 0.0548 E-score
binding signal (GST-NTL8 NAC domain): 0.109 E-score
binding signal (GST-WRKY1(266-371)): 0.404 E-score

AAAGTCAG
binding signal (GST-ANAC092(1-176)): 0.1 E-score
binding signal (GST-ANAC019 NAC domain): 0.0919 E-score
binding signal (GST-ATAF1 NAC domain): 0.0653 E-score
binding signal (GST-NST2(1-184)): 0.085 E-score
binding signal (GST-WRKY1(266-371)): 0.461 E-score

TGACCAAA
binding signal (GST-ANAC092(1-176)): 0.0758 E-score
binding signal [1]: 0.126 E-score
binding signal (GST-WRKY1(266-371)): 0.457 E-score

GCATTGAC
binding signal (GST-ANAC092(1-176)): 0.0797 E-score
binding signal (GST-ATAF1 NAC domain): 0.0849 E-score
binding signal (GST-NST2(1-184)): 0.0561 E-score
binding signal (GST-WRKY1(266-371)): 0.47 E-score

CCCTTGAC
binding signal (GST-ANAC092(1-176)): 0.0597 E-score
binding signal (GST-NTL6(1-168)): 0.0561 E-score
binding signal (GST-ANAC019 NAC domain): 0.0511 E-score
binding signal (GST-NAP(1-166)): 0.067 E-score
binding signal (GST-NTL8 NAC domain): 0.151 E-score
binding signal (GST-WRKY1(266-371)): 0.459 E-score

CAAGTCAA
binding signal (GST-ANAC092(1-176)): 0.0929 E-score
binding signal (GST-ATAF1 NAC domain): 0.0933 E-score
binding signal [1]: 0.234 E-score
binding signal (GST-WRKY1(266-371)): 0.486 E-score

GTCAGCGA
binding signal (GST-WRKY1(266-371)): 0.43 E-score

GGGTCAAA
binding signal (GST-ANAC092(1-176)): 0.0694 E-score
binding signal (GST-NST2(1-184)): 0.0921 E-score
binding signal (GST-WRKY1(266-371)): 0.48 E-score

GGCTTGAC
binding signal (GST-ANAC092(1-176)): 0.0969 E-score
binding signal (GST-WRKY1(266-371)): 0.452 E-score

CAGTCAAG
binding signal (GST-ANAC092(1-176)): 0.051 E-score
binding signal [1]: 0.063 E-score
binding signal (GST-NTL8 NAC domain): 0.0503 E-score
binding signal (GST-WRKY1(266-371)): 0.444 E-score

AGTTGACC
binding signal (GST-NTL6(1-168)): 0.0645 E-score
binding signal (GST-WRKY1(266-371)): 0.49 E-score

ACTGGTCA
binding signal (GST-ANAC092(1-176)): 0.127 E-score
binding signal (GST-WRKY1(266-371)): 0.433 E-score

GTCAATGA
binding signal (GST-NTL6(1-168)): 0.0646 E-score
binding signal (GST-WRKY1(266-371)): 0.466 E-score

CGACGACC
binding signal (GST-WRKY1(266-371)): 0.439 E-score

AAAGGTCA
binding signal (GST-ANAC092(1-176)): 0.0939 E-score
binding signal (GST-ANAC055(1-171)): 0.106 E-score
binding signal (GST-ATAF1 NAC domain): 0.137 E-score
binding signal [1]: 0.0795 E-score
binding signal (GST-NTL8 NAC domain): 0.154 E-score
binding signal (GST-WRKY1(266-371)): 0.424 E-score

CTGACTTA
binding signal (GST-NTL6(1-168)): 0.195 E-score
binding signal (GST-WRKY1(266-371)): 0.42 E-score

CTGACCGC
binding signal (GST-ANAC092(1-176)): 0.0725 E-score
binding signal (GST-WRKY1(266-371)): 0.425 E-score

AGTCAAGG
binding signal (GST-ANAC092(1-176)): 0.104 E-score
binding signal (GST-ANAC019 NAC domain): 0.0733 E-score
binding signal [1]: 0.139 E-score
binding signal (GST-NAP(1-166)): 0.0507 E-score
binding signal (GST-NST2(1-184)): 0.0876 E-score
binding signal (GST-WRKY1(266-371)): 0.475 E-score

GGTCAACC
binding signal (GST-ANAC092(1-176)): 0.144 E-score
binding signal (GST-ANAC019 NAC domain): 0.0527 E-score
binding signal (GST-ATAF1 NAC domain): 0.0896 E-score
binding signal [1]: 0.061 E-score
binding signal (GST-WRKY1(266-371)): 0.491 E-score

GTTGACCA
binding signal (GST-ANAC092(1-176)): 0.131 E-score
binding signal (GST-WRKY1(266-371)): 0.492 E-score

CTAAGTCA
binding signal (GST-NTL6(1-168)): 0.146 E-score
binding signal (GST-WRKY1(266-371)): 0.413 E-score

CTGGTCAA
binding signal (GST-ANAC092(1-176)): 0.0676 E-score
binding signal (GST-WRKY1(266-371)): 0.488 E-score

CCAGTCAA
binding signal (GST-ANAC092(1-176)): 0.0755 E-score
binding signal (GST-ANAC019 NAC domain): 0.0525 E-score
binding signal (GST-WRKY1(266-371)): 0.474 E-score

TGGGTCAA
binding signal (GST-ANAC092(1-176)): 0.156 E-score
binding signal [1]: 0.159 E-score
binding signal (GST-NTL8 NAC domain): 0.0706 E-score
binding signal (GST-WRKY1(266-371)): 0.483 E-score

GCTGGTCA
binding signal (GST-WRKY1(266-371)): 0.452 E-score

GGTCAAAC
binding signal (GST-ANAC092(1-176)): 0.0595 E-score
binding signal (GST-ATAF1 NAC domain): 0.0641 E-score
binding signal [1]: 0.0869 E-score
binding signal (GST-NST2(1-184)): 0.0597 E-score
binding signal (GST-WRKY1(266-371)): 0.494 E-score

GCGTGGAC
binding signal (GST-ANAC092(1-176)): 0.0916 E-score
binding signal (GST-ANAC019 NAC domain): 0.0892 E-score
binding signal [1]: 0.19 E-score
binding signal (GST-WRKY1(266-371)): 0.404 E-score

AGGTCAAC
binding signal (GST-ATAF1 NAC domain): 0.051 E-score
